Results from ChEMBL document CHEMBL4296182, “CO-ADD screening of NIH NCI Diversity Set V”.
The whole screen tested about 23,000 compounds, of which about 30 (0.1%) showed an effect of 50% or more. The list comes from a sample in which strong results are over-represented; it also holds similar structures and randomly drawn compounds. Results with a measured potency or affinity are listed apart.

Each molecule was assayed on Pseudomonas aeruginosa. Conditions: Concentration 20 uM; ASSAY_TEST Inhibition of Bacterial Growth; detection method Absorption (OD600); MEDIA CAMHB; plate type 384well; NBS; CORNING #3640; time 18 hr.

Row | Compound | Inhibition
1 | OCc1ncccc1O | 3.5%
2 | Oc1ccnc2c(Cl)cccc12 | -8.65%
3 | Oc1ccc2ccccc2c1/N=N/c1ccc(F)cc1 | 0.71%
4 | O=[N+]([O-])c1cccc(/C=C/c2ccccn2)c1 | 19.15%
5 | CSc1nc(S)c2[nH]c(S)nc2n1 | 6.05%
6 | Cc1ccc(/N=N/c2ccc(N)cc2C)c(S(N)(=O)=O)c1 | -1.43%
7 | COc1ccc(/C(C#N)=C/c2cccnc2)cc1 | 11.13%
8 | C=CCC(CC)C(=O)NC(=O)N1CCCc2ccccc21 (centres undefined) | -1.54%
9 | C=C1S/C(=N\c2c(C)cccc2Cl)N(C(=O)c2sc3ccccc3c2Cl)C12CCCCC2 | -6.03%
10 | COC1OC(CO)C(N=C(C)C)C1O (centres undefined) | -2.66%
11 | c1ccc(Nc2cccc3c(Nc4ccccc4)cccc23)cc1 | 21.7%
12 | O=C(Nc1cccnc1)c1cccc([N+](=O)[O-])c1 | 8.42%
13 | COC1OC(O)C(NC(=O)C(F)(F)F)CC1O (centres undefined) | 6.88%
14 | O=C1CSCc2nc3ccccc3n21 | 23.81%
